“And” between values parts separate entries of the source, which are not always exact repeats. Equal entries are not always repeated. Inconclusive results are not listed. Entries that show only a call come without a potency. A number with no mark means an inactive call. The source made the active and inactive calls. Calls come from the whole dose curve; as a rule, active = well fitted cell-killing curve with a large enough effect in the repeat runs; inconclusive = weak or mixed curves, or effect the other way; inactive = flat fitted curve, though single readings scatter.
test: qHTS assay to identify small molecule antagonists of the retinoid acid receptor (RAR) signaling pathway - cell viability counter screen (AID 1159551); settings: C3RL4 cells viability, ATP luminescence (CellTiter-Glo), 6 h; series mostly up to 92.4 µM; note: nearly all actives have a fitted effect of over 35% in size
From the text: U.S. Tox21 Program National Center for Advancing Translational Sciences [NCATS] NIH Chemical Genomics Center [NCGC] U.S. Environmental Protection Agency [EPA] National Institutes of Environmental Health Sciences [NIEHS] National Toxicology Program [NTP] U.S. Food and Drug Administration [FDA] Tox21 Assay Overview: All-trans Retinoic acid (atRA) is the potent natural metabolite of retinol and plays an important role in normal embryonic development and maintenance of cellular phenotype in adult animals. atRA is the activating ligand for the retinoic acid receptors (RARs) which form heterodimers with retinoid X receptors (RXRs) on the retinoic acid response element (RARE). Through activation of the RAR/RXRs nuclear receptors, atRA regulates the transcription of a large number of protein-coding genes and regulatory RNAs. Intracellular levels of atRA are controlled by the retinol signaling pathway (RSP) that regulates the biosynthesis and catabolism of atRA to maintain physiological levels. Chemicals that interfere with the RSP can cause abnormal intracellular levels of atRA and therefore are potential developmental toxicants. To assess compounds for the potential adverse effect on embryonic development through interfering with retinol signaling, a cell-based RARE luciferase reporter gene assay was used. C3RL4 cell line (OARSA/CFSAN/FDA, Laurel, MD) was used to screen Tox21 10K compound library for identifying inhibitors of the RSP. Also cytotoxicity was assessed by determining the viability of cells based on the quantitation of ATP.
Tox21 Assay Protocol Summary: C3RL4 cells were seeded at 1,000/well in 4 uL of assay medium into white solid 1,536-well tissue culture plates (Greiner Bio-One North America Inc. Monroe, NC) using a Multidrop Combi (Thermo Scientific, Waltham, MA) dispenser. After incubation at 37 C and 5% CO2 for an overnight, 23 nL of compounds dissolved in DMSO, positive control or DMSO only were transferred by a Pintool station (Kalypsys, San Diego, CA). One ul of 1 uM (final concentration) of Retinol was added right after the compound addition by using a Flying Reagent Dispenser (FRD) (Aurora Discovery, San Diego, CA). After 6 hr incubation at 37 C and 5% CO2, 5 uL of CellTiter-Glo reagent (Promega Corporation, Madison, WI) was added to each assay plate using an FRD. Luminescence was quantified on a ViewLux plate reader (PerkinElmer, Waltham, MA) after 30 min incubation at room temperature.
Potency is the fitted concentration of half-maximal effect.

Compound | Potency | activity change, negative = cytotoxicity
CC(C)(C)c1ccc(O)c(C(C)(C)C)c1 | 54.3 µM (active) and 54.5 µM (active) | –
C=CS(=O)(=O)O | inactive | –
COC(c1ccccc1)(c1ccccc1)[C@H](Oc1nc(C)cc(C)n1)C(=O)O | inactive | –
CCc1cc(C(C)(C)C)c(O)c(C(C)(C)C)c1 | inactive | –
COc1ccc(COC(C)=O)cc1 | inactive | –
c1ccc2n[nH]nc2c1 | inactive | –
Nc1cc(Cl)c(-c2cc(Cl)c(N)cc2Cl)cc1Cl | 30.6 µM (active) | –
CNC1(C)C2CCC(C2)C1(C)C (stereo not given) | inactive | –
O=C(O)CP(=O)(O)O | inactive | –
CN1C(=O)c2ccc([N+](=O)[O-])cc2C1=O | inactive | –
CC(C)(C)NCC(O)c1cc(O)cc(O)c1 (stereo not given) | inactive | –
CC1=C(C=O)C(C)(C)CC=C1 | inactive | –
O=C(O)Cn1cnnn1 | inactive | –
Cc1cccc([N+](=O)[O-])c1C(=O)O | inactive | –
CC(N)=O | inactive | –
COc1ccc(CCN2CCC(Nc3nc4ccccc4n3Cc3ccc(F)cc3)CC2)cc1 | 44.2 µM (active) | –
NC(Cc1ccc(Cl)cc1)C(=O)O (stereo not given) | – | 2.93% [at 0.349 µM]
CCn1c2ccccc2c2cc(N)ccc21 | inactive | –
CCC[C@H](N[C@@H](C)C(=O)N1[C@H](C(=O)O)C[C@@H]2CCCC[C@@H]21)C(=O)OCC | inactive | –
O=C(O)c1cccc(C(=O)O)c1 | inactive | –

Compound | Potency | activity change, negative = cytotoxicity
CC1=CC(=O)c2ccccc2C1=O | 27.3 µM (active) | –
Cc1ccnc2c1NC(=O)c1cccnc1N2C1CC1 | inactive | –
COC(=O)/C=C/c1ccccc1 | inactive | –
CCc1ccc(C(c2ccc(CC)cc2)C(Cl)Cl)cc1 | inactive | –
COC(=O)c1cccc(C(=O)OC)c1 | inactive | –
C/C=C/c1ccc(OCC)c(O)c1 | inactive | –
CC(C)(c1ccccc1)c1ccc(Nc2ccc(C(C)(C)c3ccccc3)cc2)cc1 | inactive | –
NC(=Nc1ccccc1)Nc1ccccc1 | inactive | –
CC(=O)Nc1ccc(C(=O)CCl)cc1 | inactive | –
CN(C)c1ccc(C(=C2C=CC(=[N+](C)C)C=C2)c2ccccc2)cc1 | 10.6 µM (active) [middle of 4 runs] | –
CCCCCCCCCCCC[N+](C)(C)C | inactive | –
CN(C)c1ccc2nc3ccc(=[N+](C)C)cc-3sc2c1 | 13.1 µM (active) and 30.6 µM (active) and 23.7 µM (active) | –
O=c1n(CC2CO2)c(=O)n(CC2CO2)c(=O)n1CC1CO1 (stereo not given) | inactive | –
CCCNC(C)C(=O)Nc1ccccc1C (stereo not given) | inactive | –
c1cc(C(c2ccc(OCC3CO3)cc2)C(c2ccc(OCC3CO3)cc2)c2ccc(OCC3CO3)cc2)ccc1OCC1CO1 (stereo not given) | inactive | –
Nc1ccc(O)cc1 | inactive | –
CC[C@@H](N)CO | inactive | –
CCC(C)(Oc1ccc(C2(c3ccc(OC(C)(CC)C(=O)O)cc3)CCCCC2)cc1)C(=O)O (stereo not given) | inactive | –
Nc1nc2ccccc2[nH]1 | inactive | –
Cc1ccc(S(=O)(=O)Oc2ccc(N=Nc3ccc(-c4ccc(N=Nc5c(O)ccc6cc(S(=O)(=O)O)cc(S(=O)(=O)O)c56)c(C)c4)cc3C)cc2)cc1 | 24.4 µM (active) and 20 µM (active) | –
